Results reported in PubChem BioAssay (NCI).
Compounds without any hit were thinned out: in the full panel of roughly 83,000, 20% have a hit.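 Cell lines were cultured in 96-well plates, exposed to a single compound concentration, and assessed for percent growth 48 hours later.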 Activity calls are given as the source filed them. How the source made its calls: active means growth percent below 10; inactive means the rest.

What was measured:
Experiment in all cases: NCI-60 one-dose screen, 48 h (100 = growth as untreated, 0 = no growth, -100 = all killed)
Details in all cases: 10 µM
NCI-H23 lung = system: NCI-H23 lung
NCI-H226 lung = system: NCI-H226 lung
HOP-62 NSCLC = system: HOP-62 NSCLC
NCI-H460 lung = system: NCI-H460 lung
NCI-H522 lung = system: NCI-H522 lung
A549/ATCC NSCLC = system: A549/ATCC NSCLC
786-0 renal = system: 786-0 renal
COLO 205 colon = system: COLO 205 colon
DU-145 prostate = system: DU-145 prostate
K-562 leukemia = system: K-562 leukemia
MALME-3M melanoma = system: MALME-3M melanoma
MDA-MB-231 breast = system: MDA-MB-231 breast
RXF 393 renal = system: RXF 393 renal
SF-268 CNS = system: SF-268 CNS
SF-295 CNS = system: SF-295 CNS
SF-539 CNS = system: SF-539 CNS
UACC-257 melanoma = system: UACC-257 melanoma
M14 melanoma = system: M14 melanoma

Measured: growth

COc1cc2cc(Oc3ccc(NC(=O)Nc4ccc(C(F)(F)F)cc4)cc3)c(C)nc2cc1OC
active: RXF 393 renal 6.29%
inactive: NCI-H23 lung 79.3% | NCI-H226 lung 20.9% | HOP-62 NSCLC 18.8% | NCI-H460 lung 42.8% | NCI-H522 lung 63.2% | A549/ATCC NSCLC 32.4% | 786-0 renal 74.9% | COLO 205 colon 40.4% | DU-145 prostate 71.4% | K-562 leukemia 57.1% | MALME-3M melanoma 82.9% | MDA-MB-231 breast 80.9% | SF-268 CNS 79.3% | SF-295 CNS 56% | SF-539 CNS 96.9% | UACC-257 melanoma 66.5% | M14 melanoma 95.2%

O=C1CC(SC(=S)C2CCCC2=O)C(=O)N1 (stereo unspecified)
inactive: NCI-H23 lung 98.4% | NCI-H226 lung 92.4% | HOP-62 NSCLC 106% | NCI-H460 lung 104% | NCI-H522 lung 109% | A549/ATCC NSCLC 101% | 786-0 renal 95.7% | COLO 205 colon 116% | DU-145 prostate 108% | K-562 leukemia 98% | MALME-3M melanoma 104% | MDA-MB-231 breast 105% | RXF 393 renal 115% | SF-268 CNS 102% | SF-295 CNS 104% | SF-539 CNS 104% | UACC-257 melanoma 90.4% | M14 melanoma 101%

O=C(Nc1ccc2c(O)cc(S(=O)(=O)O)cc2c1)c1ccc([N+](=O)[O-])cc1
inactive: NCI-H23 lung 100% | NCI-H226 lung 96.2% | HOP-62 NSCLC 83.3% | NCI-H460 lung 107% | NCI-H522 lung 84.7% | A549/ATCC NSCLC 79.3% | 786-0 renal 98.6% | COLO 205 colon 91.8% | DU-145 prostate 99.7% | K-562 leukemia 99% | MALME-3M melanoma 99.8% | MDA-MB-231 breast 105% | RXF 393 renal 105% | SF-268 CNS 93.9% | SF-295 CNS 98.2% | SF-539 CNS 97% | UACC-257 melanoma 74.6% | M14 melanoma 94.6%

Cc1cc(CCNC=O)c(C)c2c1sc1ccccc12
inactive: NCI-H23 lung 86.6% | NCI-H226 lung 77.2% | HOP-62 NSCLC 86.2% | NCI-H460 lung 104% | NCI-H522 lung 101% | A549/ATCC NSCLC 82.9% | 786-0 renal 106% | COLO 205 colon 124% | DU-145 prostate 112% | K-562 leukemia 97.2% | MALME-3M melanoma 105% | MDA-MB-231 breast 79.9% | RXF 393 renal 80% | SF-268 CNS 92.5% | SF-295 CNS 94.8% | SF-539 CNS 87.2% | UACC-257 melanoma 90.1% | M14 melanoma 118%

O=C(NCCCNS(=O)(=O)c1ccc(Cl)cc1)Nc1ccc(-n2cc(-c3ccncc3)c(-c3ccc(Cl)c(O)c3)n2)cc1
inactive: NCI-H23 lung 42% | NCI-H226 lung 41% | HOP-62 NSCLC 76.4% | NCI-H460 lung 13.7% | NCI-H522 lung 40.6% | A549/ATCC NSCLC 28.4% | COLO 205 colon 16.4% | DU-145 prostate 46.6% | K-562 leukemia 10.1% | MALME-3M melanoma 37.6% | RXF 393 renal 18.9% | SF-268 CNS 49.1% | SF-539 CNS 47.9% | UACC-257 melanoma 33.7% | M14 melanoma 18.1%
active: 786-0 renal 1.59% | MDA-MB-231 breast -19.3% | SF-295 CNS 2.43%

Brc1ccc2c(c1)-c1ccccc1C1=NCCN12
active: NCI-H23 lung -8.64% | NCI-H226 lung -14.2% | HOP-62 NSCLC -24.3% | NCI-H460 lung -47.4% | NCI-H522 lung -61.9% | A549/ATCC NSCLC -18.8% | 786-0 renal -32.7% | COLO 205 colon -54% | DU-145 prostate -21.1% | K-562 leukemia 4.71% | MALME-3M melanoma -31.5% | MDA-MB-231 breast -7.62% | RXF 393 renal -62.6% | SF-268 CNS -2.39% | SF-295 CNS -50.7% | SF-539 CNS -1.45% | UACC-257 melanoma -23.9% | M14 melanoma -51.8%

CCC(CC)n1c(C)cc(=O)n1C(CC)CC
inactive: NCI-H23 lung 101% | NCI-H226 lung 99.1% | HOP-62 NSCLC 96.1% | NCI-H460 lung 103% | NCI-H522 lung 106% | A549/ATCC NSCLC 101% | 786-0 renal 105% | COLO 205 colon 115% | DU-145 prostate 113% | K-562 leukemia 105% | MALME-3M melanoma 142% | MDA-MB-231 breast 109% | RXF 393 renal 111% | SF-268 CNS 100% | SF-295 CNS 100% | SF-539 CNS 96.7% | UACC-257 melanoma 106% | M14 melanoma 110%

COc1cc(-c2nn(-c3cccc(NC(=O)CCN4CCN(c5ccccc5)CC4)c3)cc2-c2ccncc2)ccc1Cl
active: NCI-H460 lung 6.87% | 786-0 renal 2.45% | COLO 205 colon -36.9% | MDA-MB-231 breast 7.1% | RXF 393 renal -0.267%
inactive: NCI-H23 lung 24.5% | NCI-H226 lung 47.6% | HOP-62 NSCLC 34.2% | NCI-H522 lung 10.1% | A549/ATCC NSCLC 15.9% | DU-145 prostate 30.8% | K-562 leukemia 11.3% | MALME-3M melanoma 38% | SF-268 CNS 30% | SF-295 CNS 13.4% | SF-539 CNS 30.2% | UACC-257 melanoma 29.1% | M14 melanoma 10.8%

COc1ccc(/C=C2\CCCC3C2=Nc2ccccc2NC3c2ccc(OC)cc2)cc1 (stereo unspecified)
active: NCI-H522 lung 6.67%
inactive: NCI-H23 lung 78.7% | NCI-H226 lung 94.9% | HOP-62 NSCLC 128% | NCI-H460 lung 94.8% | A549/ATCC NSCLC 88.5% | 786-0 renal 101% | COLO 205 colon 116% | DU-145 prostate 101% | K-562 leukemia 50.9% | MALME-3M melanoma 94.3% | MDA-MB-231 breast 82.4% | RXF 393 renal 99.9% | SF-268 CNS 102% | SF-295 CNS 89.8% | SF-539 CNS 135% | UACC-257 melanoma 81.9%
